# According to ChEMBL document CHEMBL2218924, “A broad activity screen in support of a chemogenomic map for kinase signalling research and drug discovery” (Biochem J, 2013):
# Assays:
# [1] = biological target: Death-associated protein kinase 1 (Homo sapiens) (UniProt P53355); conditions: at 10 µM
# [2] = biological target: Death-associated protein kinase 2 (Homo sapiens) (UniProt Q9UIK4); conditions: at 1 µM
# [3] = biological target: Death-associated protein kinase 2 (Homo sapiens) (UniProt Q9UIK4); conditions: at 10 µM
# [4] = biological target: T1, Serine/threonine-protein kinase DCLK2 (Homo sapiens) (UniProt Q8N568); conditions: at 1 µM
# T1 sequence (whole entry): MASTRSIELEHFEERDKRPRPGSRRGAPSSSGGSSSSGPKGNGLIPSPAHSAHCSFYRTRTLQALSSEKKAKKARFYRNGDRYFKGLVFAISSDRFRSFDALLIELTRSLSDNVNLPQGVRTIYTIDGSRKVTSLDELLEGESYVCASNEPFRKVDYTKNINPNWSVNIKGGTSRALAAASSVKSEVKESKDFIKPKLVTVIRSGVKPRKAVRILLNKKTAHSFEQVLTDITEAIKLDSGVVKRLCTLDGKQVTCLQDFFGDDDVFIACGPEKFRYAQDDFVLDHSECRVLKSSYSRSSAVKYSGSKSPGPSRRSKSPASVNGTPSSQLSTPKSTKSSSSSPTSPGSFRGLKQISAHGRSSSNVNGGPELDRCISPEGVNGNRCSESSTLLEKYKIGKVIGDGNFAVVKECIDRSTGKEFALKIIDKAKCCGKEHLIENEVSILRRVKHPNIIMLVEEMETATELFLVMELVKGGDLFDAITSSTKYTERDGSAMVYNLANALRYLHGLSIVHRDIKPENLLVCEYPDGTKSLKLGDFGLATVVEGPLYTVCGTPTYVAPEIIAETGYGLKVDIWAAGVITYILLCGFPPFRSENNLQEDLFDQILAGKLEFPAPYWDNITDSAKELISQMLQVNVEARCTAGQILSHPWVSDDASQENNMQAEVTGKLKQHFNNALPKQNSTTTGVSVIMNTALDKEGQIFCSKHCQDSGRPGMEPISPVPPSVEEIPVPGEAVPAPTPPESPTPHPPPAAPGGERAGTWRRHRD
# [5] = biological target: T1, Serine/threonine-protein kinase DCLK2 (Homo sapiens); conditions: at 10 µM
# [6] = biological target: T2, Discoidin domain-containing receptor 2 (Homo sapiens) (UniProt Q16832); conditions: at 1 µM
# T2 sequence (whole entry): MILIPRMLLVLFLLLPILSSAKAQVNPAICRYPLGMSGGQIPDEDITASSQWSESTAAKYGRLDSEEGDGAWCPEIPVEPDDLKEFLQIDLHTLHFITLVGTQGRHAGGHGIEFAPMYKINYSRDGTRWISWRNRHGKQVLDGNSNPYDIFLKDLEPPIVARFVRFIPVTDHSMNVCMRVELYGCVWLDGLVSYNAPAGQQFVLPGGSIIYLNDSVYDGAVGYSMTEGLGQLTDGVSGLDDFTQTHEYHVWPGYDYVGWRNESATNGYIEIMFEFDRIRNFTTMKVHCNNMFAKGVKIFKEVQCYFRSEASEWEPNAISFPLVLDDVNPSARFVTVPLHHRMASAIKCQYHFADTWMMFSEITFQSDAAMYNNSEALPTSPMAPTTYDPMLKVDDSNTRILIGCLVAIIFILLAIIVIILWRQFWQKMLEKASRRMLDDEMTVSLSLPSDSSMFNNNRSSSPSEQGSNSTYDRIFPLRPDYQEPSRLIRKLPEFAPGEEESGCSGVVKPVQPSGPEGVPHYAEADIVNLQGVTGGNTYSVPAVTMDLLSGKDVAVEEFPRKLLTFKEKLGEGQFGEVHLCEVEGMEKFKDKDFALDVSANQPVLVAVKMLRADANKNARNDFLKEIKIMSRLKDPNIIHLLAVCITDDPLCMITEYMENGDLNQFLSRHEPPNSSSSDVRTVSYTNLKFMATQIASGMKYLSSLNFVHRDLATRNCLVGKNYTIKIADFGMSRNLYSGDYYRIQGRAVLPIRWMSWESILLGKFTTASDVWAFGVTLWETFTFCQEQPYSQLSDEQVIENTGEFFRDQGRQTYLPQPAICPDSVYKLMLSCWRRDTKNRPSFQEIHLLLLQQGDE
# [7] = biological target: T2, Discoidin domain-containing receptor 2 (Homo sapiens); conditions: at 10 µM
# [8] = biological target: T3, Myotonin-protein kinase (Homo sapiens) (UniProt Q09013); conditions: at 1 µM
# T3 sequence (whole entry): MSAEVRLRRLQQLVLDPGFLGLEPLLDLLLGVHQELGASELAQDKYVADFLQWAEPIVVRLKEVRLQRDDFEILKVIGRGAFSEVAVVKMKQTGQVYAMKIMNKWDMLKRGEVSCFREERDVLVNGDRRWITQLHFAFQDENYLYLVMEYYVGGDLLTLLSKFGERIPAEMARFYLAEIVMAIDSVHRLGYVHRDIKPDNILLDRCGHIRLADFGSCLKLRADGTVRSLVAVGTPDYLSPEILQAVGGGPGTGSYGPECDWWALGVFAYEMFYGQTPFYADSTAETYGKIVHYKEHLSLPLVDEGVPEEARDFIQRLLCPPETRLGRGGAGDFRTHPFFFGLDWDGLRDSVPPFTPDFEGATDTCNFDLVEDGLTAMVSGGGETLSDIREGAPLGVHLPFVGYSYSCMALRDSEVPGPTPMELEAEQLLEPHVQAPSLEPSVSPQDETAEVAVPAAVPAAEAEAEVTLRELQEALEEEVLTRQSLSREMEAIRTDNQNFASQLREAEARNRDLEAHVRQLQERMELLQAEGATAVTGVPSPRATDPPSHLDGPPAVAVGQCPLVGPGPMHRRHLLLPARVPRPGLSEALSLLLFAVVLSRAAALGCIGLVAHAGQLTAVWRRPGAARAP
# [9] = biological target: T3, Myotonin-protein kinase (Homo sapiens); conditions: at 10 µM
# [10] = biological target: T4, Serine/threonine-protein kinase 17A (Homo sapiens) (UniProt Q9UEE5); conditions: at 1 µM
# T4 sequence (whole entry): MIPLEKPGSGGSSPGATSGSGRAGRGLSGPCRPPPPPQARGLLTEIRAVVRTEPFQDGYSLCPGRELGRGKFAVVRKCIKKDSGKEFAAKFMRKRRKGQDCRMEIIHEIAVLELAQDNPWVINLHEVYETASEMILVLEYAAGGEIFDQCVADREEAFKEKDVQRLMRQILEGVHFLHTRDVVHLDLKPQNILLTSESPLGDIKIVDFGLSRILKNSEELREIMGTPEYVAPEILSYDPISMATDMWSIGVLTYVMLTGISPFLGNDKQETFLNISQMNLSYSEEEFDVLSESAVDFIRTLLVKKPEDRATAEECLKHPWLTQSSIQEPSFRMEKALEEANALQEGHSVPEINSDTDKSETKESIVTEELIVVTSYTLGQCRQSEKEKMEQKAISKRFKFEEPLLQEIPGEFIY
# Death-associated protein kinase 2 (Homo sapiens), sequence (Q9UIK4 whole entry, looked up): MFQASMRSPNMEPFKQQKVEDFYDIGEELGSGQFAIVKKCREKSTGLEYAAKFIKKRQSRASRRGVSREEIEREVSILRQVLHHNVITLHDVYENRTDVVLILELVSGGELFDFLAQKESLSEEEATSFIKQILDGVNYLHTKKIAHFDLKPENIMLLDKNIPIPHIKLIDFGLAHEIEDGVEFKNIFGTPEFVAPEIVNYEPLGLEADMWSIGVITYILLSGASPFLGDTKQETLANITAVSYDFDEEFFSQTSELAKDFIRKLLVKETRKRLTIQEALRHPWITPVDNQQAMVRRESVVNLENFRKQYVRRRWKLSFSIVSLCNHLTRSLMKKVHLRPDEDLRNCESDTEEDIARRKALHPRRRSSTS
# Death-associated protein kinase 1 (Homo sapiens), sequence (P53355 whole entry, looked up): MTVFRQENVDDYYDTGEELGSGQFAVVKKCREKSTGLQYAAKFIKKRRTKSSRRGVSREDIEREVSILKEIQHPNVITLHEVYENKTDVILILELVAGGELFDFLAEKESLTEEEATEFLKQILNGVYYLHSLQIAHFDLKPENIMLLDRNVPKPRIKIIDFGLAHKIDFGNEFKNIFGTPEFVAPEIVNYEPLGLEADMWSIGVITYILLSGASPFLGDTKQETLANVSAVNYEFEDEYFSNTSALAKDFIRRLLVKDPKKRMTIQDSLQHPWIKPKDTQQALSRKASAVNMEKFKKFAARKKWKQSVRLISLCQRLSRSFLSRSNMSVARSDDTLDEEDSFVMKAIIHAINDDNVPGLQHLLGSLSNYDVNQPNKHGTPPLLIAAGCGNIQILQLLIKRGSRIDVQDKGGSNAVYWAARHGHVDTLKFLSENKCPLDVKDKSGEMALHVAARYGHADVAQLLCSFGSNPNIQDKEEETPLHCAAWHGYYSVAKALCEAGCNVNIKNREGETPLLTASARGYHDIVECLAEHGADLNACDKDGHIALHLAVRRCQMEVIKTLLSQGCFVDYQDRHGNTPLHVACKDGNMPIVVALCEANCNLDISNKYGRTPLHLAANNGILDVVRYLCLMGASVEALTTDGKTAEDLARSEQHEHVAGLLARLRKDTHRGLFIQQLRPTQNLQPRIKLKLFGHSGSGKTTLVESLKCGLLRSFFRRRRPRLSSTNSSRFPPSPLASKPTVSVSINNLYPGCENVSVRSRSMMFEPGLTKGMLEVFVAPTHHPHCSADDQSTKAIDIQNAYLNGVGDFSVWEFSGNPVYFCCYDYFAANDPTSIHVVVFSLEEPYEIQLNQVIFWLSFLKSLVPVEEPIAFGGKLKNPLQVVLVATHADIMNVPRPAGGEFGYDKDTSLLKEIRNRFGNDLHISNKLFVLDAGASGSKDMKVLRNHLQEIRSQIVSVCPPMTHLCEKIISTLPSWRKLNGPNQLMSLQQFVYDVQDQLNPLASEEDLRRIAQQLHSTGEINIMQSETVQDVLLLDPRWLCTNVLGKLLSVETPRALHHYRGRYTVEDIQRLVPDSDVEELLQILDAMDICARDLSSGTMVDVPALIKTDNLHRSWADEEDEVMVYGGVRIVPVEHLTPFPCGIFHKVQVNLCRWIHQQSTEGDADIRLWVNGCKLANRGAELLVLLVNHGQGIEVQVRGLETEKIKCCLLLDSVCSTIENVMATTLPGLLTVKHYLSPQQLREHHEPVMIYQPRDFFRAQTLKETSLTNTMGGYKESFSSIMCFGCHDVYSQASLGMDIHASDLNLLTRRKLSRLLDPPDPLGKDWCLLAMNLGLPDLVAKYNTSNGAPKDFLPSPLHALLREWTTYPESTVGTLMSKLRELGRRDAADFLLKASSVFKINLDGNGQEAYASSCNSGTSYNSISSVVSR
compound,measurement,setting,value
Nc1cccc(-c2cc3c(Oc4cccc(O)c4)ncnc3[nH]2)c1,residual activity,[1],101%
same,residual activity,[2],102%
same,residual activity,[3],91%
same,residual activity,[4],104%
same,residual activity,[5],78%
same,residual activity,[6],23%
same,residual activity,[7],4%
same,residual activity,[8],98%
same,residual activity,[9],84%
same,residual activity,[10],82%
Nc1ccc2ncnc(NCCc3ccc(Oc4ccccc4)cc3)c2c1,residual activity,[1],75%
same,residual activity,[2],105%
same,residual activity,[3],100%
same,residual activity,[4],110%
same,residual activity,[5],87%
same,residual activity,[6],91%
same,residual activity,[7],90%
same,residual activity,[8],98%
same,residual activity,[9],86%
same,residual activity,[10],62%
COc1ccc(CNc2nc(N(CCO)CCO)nc3c2ncn3C(C)C)cc1,residual activity,[1],88%
same,residual activity,[2],102%
same,residual activity,[3],104%
same,residual activity,[4],94%
same,residual activity,[5],80%
same,residual activity,[6],91%
same,residual activity,[7],96%
same,residual activity,[8],104%
same,residual activity,[9],73%
same,residual activity,[10],106%
Cc1cc(Nc2nc(-c3ccccc3)nc3ccccc23)n[nH]1,residual activity,[1],17%
same,residual activity,[2],56%
same,residual activity,[3],11%
same,residual activity,[4],99%
same,residual activity,[5],69%
same,residual activity,[6],71%
same,residual activity,[7],41%
same,residual activity,[8],111%
same,residual activity,[9],79%
same,residual activity,[10],42%
N#C/C(=C(\N)Sc1ccc(N)cc1)c1ccccc1C(F)(F)F,residual activity,[1],78%
same,residual activity,[2],98%
same,residual activity,[3],103%
same,residual activity,[4],102%
same,residual activity,[5],99%
same,residual activity,[6],91%
same,residual activity,[7],108%
same,residual activity,[8],95%
same,residual activity,[9],85%
same,residual activity,[10],96%
CO[C@H]1[C@@H](OC)C[C@H](C)[C@@H](OC)C2=CC(=O)C=C(NC(=O)/C(C)=C/C=C/[C@H](OC)[C@@H](OC(N)=O)/C(C)=C/[C@@H]1C)C2=O,residual activity,[1],78%
same,residual activity,[2],104%
same,residual activity,[3],114%
same,residual activity,[4],89%
same,residual activity,[5],75%
same,residual activity,[6],98%
same,residual activity,[7],99%
same,residual activity,[8],147%
same,residual activity,[9],127%
same,residual activity,[10],86%
Cn1cc(/C=C2\C(=O)Nc3ccc(S(N)(=O)=O)cc32)c2ccccc21,residual activity,[1],85%
same,residual activity,[2],92%
same,residual activity,[3],94%
same,residual activity,[4],97%
same,residual activity,[5],77%
same,residual activity,[6],94%
same,residual activity,[7],99%
same,residual activity,[8],80%
same,residual activity,[9],120%
same,residual activity,[10],22%
Cc1ccc(NC2=CC(=O)c3sc(C)nc3C2=O)cc1,residual activity,[1],89%
same,residual activity,[2],99%
same,residual activity,[3],94%
same,residual activity,[4],118%
same,residual activity,[5],93%
same,residual activity,[6],94%
same,residual activity,[7],101%
same,residual activity,[8],121%
same,residual activity,[9],91%
same,residual activity,[10],109%
O=c1c2ccccc2[nH]c(=S)n1CCN1CCC(=C(c2ccc(F)cc2)c2ccc(F)cc2)CC1,residual activity,[1],62%
same,residual activity,[2],109%
same,residual activity,[3],104%
same,residual activity,[4],91%
same,residual activity,[5],79%
same,residual activity,[6],104%
same,residual activity,[7],87%
same,residual activity,[8],105%
same,residual activity,[9],108%
same,residual activity,[10],71%
CC(C)n1cnc2/c(=N/c3cccc(Cl)c3)nc(NCCO)[nH]c21,residual activity,[1],94%
same,residual activity,[2],104%
same,residual activity,[3],98%
same,residual activity,[4],103%
same,residual activity,[5],94%
same,residual activity,[6],94%
same,residual activity,[7],93%
same,residual activity,[8],124%
same,residual activity,[9],74%
COc1ccc(S(=O)(=O)N(CCO)c2ccccc2CN(C)C/C=C/c2ccc(Cl)cc2)cc1,residual activity,[1],65%
same,residual activity,[2],100%
same,residual activity,[3],87%
same,residual activity,[4],91%
same,residual activity,[5],107%
same,residual activity,[6],97%
same,residual activity,[7],97%
same,residual activity,[8],99%
same,residual activity,[9],89%
same,residual activity,[10],95%
Cc1nc2cc3nc(-c4cccs4)cnc3cc2n1C,residual activity,[1],86%
same,residual activity,[2],105%
same,residual activity,[3],108%
same,residual activity,[4],115%
same,residual activity,[5],108%
same,residual activity,[6],111%
same,residual activity,[7],93%
same,residual activity,[8],113%
same,residual activity,[9],117%
same,residual activity,[10],64%
Oc1ccc(Nc2nc(-c3ccc(Cl)cc3)cs2)cc1,residual activity,[1],107%
same,residual activity,[2],101%
same,residual activity,[3],107%
same,residual activity,[4],123%
same,residual activity,[5],179%
same,residual activity,[6],97%
same,residual activity,[7],104%
same,residual activity,[8],100%
same,residual activity,[9],98%
same,residual activity,[10],119%
CNc1cc2c(Nc3cccc(Br)c3)ncnc2cn1,residual activity,[1],60%
same,residual activity,[2],86%
same,residual activity,[3],69%
same,residual activity,[4],121%
same,residual activity,[5],97%
same,residual activity,[6],84%
same,residual activity,[7],68%
same,residual activity,[8],107%
same,residual activity,[9],113%
same,residual activity,[10],64%
CC(C)n1cnc2c(NCc3ccccc3)nc(NCCCO)nc21,residual activity,[1],82%
same,residual activity,[2],101%
same,residual activity,[3],92%
same,residual activity,[4],100%
same,residual activity,[5],102%
same,residual activity,[6],87%
same,residual activity,[7],91%
same,residual activity,[8],94%
same,residual activity,[9],87%
same,residual activity,[10],107%
COc1ccc(C(=O)Nc2sc3c(c2C(N)=O)CCCC3)cc1OC,residual activity,[1],86%
same,residual activity,[2],90%
same,residual activity,[3],105%
same,residual activity,[4],86%
same,residual activity,[5],61%
same,residual activity,[6],101%
same,residual activity,[7],98%
same,residual activity,[8],113%
same,residual activity,[9],127%
same,residual activity,[10],125%
